Experimental data reported in PMC4552634, “A New Set of Chemical Starting Points with Plasmodium falciparum Transmission-Blocking Potential for Antimalarial Drug Discovery” (PLoS ONE, 2015).
Screen size: about 13,000 compounds; about 3,200 (25%) showed an effect of 50% or more. Some of the results follow.

Test system: P. falciparum stage V gametocytes
Parameters: BacTiter-Glo ATP luminescence viability of purified stage V gametocytes in 384-well plates, per cent inhibition versus DMSO
Details: 48 h, 5 µM; inhibitor

| Structure (SMILES) | % Inhibition |
| --- | --- |
| COc1ccc(CN2CCN(CC(=O)Nc3cc(Cl)ccc3-n3cncn3)CC2)cc1F [TCMDC-125242] | 66.84% |
| O=C(/C=C/c1ccc(Cl)c(Cl)c1)NCCCCN1CCC(c2c[nH]c3ccccc23)CC1 [TCMDC-139333] | -7.285% |
| O=C(Cn1c(SCc2cccc(F)c2F)cc(=O)c2ccccc21)N(CCN1CCCCC1)Cc1ccc(-c2ccc(C(F)(F)F)cc2)cc1 [TCMDC-141466] | 112.5% |
| O=[N+]([O-])c1cc(/C=N/Nc2nc3ccccc3[nH]2)ccc1O [TCMDC-139076] | 6.997% |
| O=S(=O)(c1ccc(OC(F)(F)F)cc1)C1CC2CCC(C1)N2S(=O)(=O)c1ccc(Cl)c(C(F)(F)F)c1 (stereo not drawn) [TCMDC-134267] | 71.42% |
| COc1cccc(NC(=O)COc2ccc(C(=O)Nc3nc4ccccc4[nH]3)cc2)c1 [TCMDC-125060] | -14.04% |
| O=S(=O)(Nc1cc2c(cc1O)CCN(C1CCC1)CC2)c1ccc(-c2ccc(F)cc2)cc1 [TCMDC-136084] | -82.22% |
| COc1ccc(CNC(=O)Nc2cccc(-c3csc(N=C(N)N)n3)c2)cc1 [TCMDC-139554] | 8.01% |
| CC(=O)Nc1cccc(CNCc2ccc(-c3cnc(N4CCCC(c5ccccc5)C4)nc3)cc2)c1 (stereo not drawn) [TCMDC-133723] | -4.34% |
| Cc1cc(C)c2[nH]cc(C(=O)O)c(=O)c2c1 [TCMDC-123953] | 3.462% |
| CC1(C)N=C(N)N=C(N)N1OCc1ccc2c(c1)OCO2 [TCMDC-131581] | 47.46% |
| COc1cc(Cc2cnc(N)nc2N)cc(OCCCS(=O)(=O)O)c1OC [TCMDC-137357] | -4.274% |
| COc1ccc(-c2csc3ncnc(Cl)c23)cc1 [TCMDC-123805] | 65.98% |
| CN1CCN(c2ccnc3cc4c(cc23)N(Cc2ccccc2)CC4)CC1 [TCMDC-139341] | -3.615% |
| COc1ccc(C2CC(c3cccs3)=NN2C(=O)c2ccccc2)cc1OC (stereo not drawn) [TCMDC-123755] | -49.1% |
| COc1ccc(CCC(C)(C)NCC(O)c2cccc(C(F)(F)F)c2)cc1 (stereo not drawn) [TCMDC-131504] | -35.85% |
| CC1(CCCCN2CCC(Cc3ccccc3)CC2)C(=O)Nc2ccccc21 (stereo not drawn) [TCMDC-140796] | 0.5554% |
| COc1ccc(CNCC(C)(C)c2nc(-c3ccc(Cl)c(O)c3)c(-c3ccncc3)[nH]2)cc1 [TCMDC-140538] | -60.58% |
| Cc1nc(/N=C(\N)NC(=O)NC2CCCCC2)nc2ccccc12 [TCMDC-123808] | 133.5% |
| COc1ccc(-c2cccc(NC(=O)c3ccc(F)cc3)c2)cc1CN1CCCN(C)CC1 [TCMDC-132607] | 5.891% |
| Cc1cccc(C(=O)Nc2ccnc(N3CCC(N(C)Cc4cccc(C#N)c4)CC3)c2)c1 [TCMDC-134973] | -4.566% |
